# Laboratory results published in PubChem BioAssay.
# Inconclusive results are not listed. Calls of active or inactive are those of the source. Unless noted, the rule behind the calls is not given here.
# Assays:
# [1] = yeast TOR pathway RPL19A-GFP modulators, primary screen, cell-based, S. cerevisiae, multiplex flow cytometry (AID 1862; in the data active = percent of DMSO control GFP below about 86%;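 note: lower values mimic rapamycin by blocking the RPL19A rise seen in DMSO cells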); settings: S. cerevisiae RPL19A-GFP strain, flow cytometry fluorescence, 3 h; at 10 µM; stronger effect = lower value
# [2] = modulators of MEP2-GFP levels in yeast, primary screen, S. cerevisiae, multiplex flow cytometry (AID 1867;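 active = GFP response, as percent of the DMSO control, above the screen-wide mean plus 3 SD, about 139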;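 note: median GFP channel fluorescence of barcode-gated MEP2-GFP cells measured by flow cytometry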); settings: S. cerevisiae MEP2-GFP strain, 3 h, at 10 µM, stronger effect = higher value
# [3] = modulators of CIT2-GFP expression in yeast, primary screen, S. cerevisiae, GFP fusion, multiplex flow cytometry (AID 1870;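 active = percent response above a set limit, the screen-wide mean plus 3 SD, cut at about 130% in these data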;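 note: barcoded CIT2-GFP strain pooled with four other GFP strains with rapamycin as positive control; median GFP fluorescence per well over plate mean of DMSO wells so 100% = DMSO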); settings: 3 h, at 10 µM, stronger effect = higher value
# [4] = modulators of LAP4-GFP expression in yeast, primary screen, S. cerevisiae, multiplex flow cytometry (AID 1873;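 active = GFP signal, as percent of the solvent control, above the screen mean plus 3 SD, about 149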); settings: 3 h, at 10 µM, stronger effect = higher value
# [5] = modulators of AGP1-GFP expression in yeast TOR pathway, primary screen, cell-based, multiplex flow cytometry, S. cerevisiae (AID 1887;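 active = GFP signal above the screen-wide mean plus 3 SD, that is over about 124.5% of the solvent control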;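 note: AGP1-GFP fusion strain of S. cerevisiae within a five-strain barcoded multiplex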); settings: 3 h, at 10 µM, stronger effect = higher value
# [6] = inhibitors of CD8+ T cell-vesicle binding, pilot screen, LFA-1/ICAM-1 modulator project, MLPCN validation set, flow cytometry (AID 2523;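 active = response below a set limit, under 55% cells CD8-positive and vesicle-bound, and CD8 cells' 90th-percentile brightness under 279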;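 for vesicle binding response: mean PE anti-B7-1 fluorescence of CD8+ cells relative to row control; 100% = QL9-loaded vesicles with DMSO vehicle in the same plate row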); settings: 2C mouse CD8+ T cells, at 7 µM, stronger effect = lower value; double positive events: measured here: CD8+/vesicle+ event percentage
# [7] = molecular target: Integrin beta-1 (Homo sapiens) + Integrin alpha-4 (Homo sapiens) (UniProt P13612+P05556); assay: inhibition of HUTS-21 binding to VLA-4, pilot screen, VLA-4 allosteric modulator project, U937 cells, HUTS-21 mAb, flow cytometry, validation set (AID 2674;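 active = inhibition above 50%, about 3 SD of the validation set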;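 note: antibody binding induced by the VLA-4 ligand LDV present at three times its Kd; 0% = LDV ligand with antibody and no compound and 100% = antibody without LDV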); settings: HUTS-21 LIBS mAb binding, at 6.7 µM, stronger effect = higher value
# [8] = superoxide lowering in aged yeast cells, pilot screen, validation compound set (AID 2706;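 active = superoxide response below 65% of plate, a cut near 3 SD across the whole screen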;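 note: yeast exposed to compound for one week at 30 degrees C before staining; 100% = mean of all compound wells on the same plate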); settings: S. cerevisiae aging, superoxide DHE fluorescence; at 10 µM; stronger effect = lower value
# [9] = molecular target: Beta-adrenergic receptor kinase 1 (Homo sapiens) (UniProt P25098); assay: GRK2 binders displacing RNA aptamer, biochemical, validation, human GRK2, bead flow cytometry (AID 488806;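 active = aptamer binding inhibition above 30%, about 3 SD of noise from non-fluorescent compounds; inactive = inhibition at or below 30%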); settings: bead-bound GRK2, FAM-aptamer displacement, at 10 µM, stronger effect = higher value
# [10] = molecular target: Beta-2 adrenergic receptor (Homo sapiens) (UniProt P07550); assay: beta2AR agonists driving receptor internalization, pilot screen, cell-based, FAP fluorogen, flow cytometry, validation set (AID 504459;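 active = percent response above 42, roughly 3 SD of non-fluorescent test compounds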;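 note: agonist-driven loss of surface beta2AR via internalization measured by FAP dye flow cytometry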); settings: Am2.2-beta2AR cells, FAP surface receptor flow cytometry; at 10 µM; stronger effect = higher value
# [11] = molecular target: AP-2 complex subunit beta (Homo sapiens) (UniProt P63010); assay: inhibitors of arrestin peptide binding to AP2, pilot screen, biochemical, validation set, GST-AP2 beads, flow cytometry (AID 504541;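 active = inhibition above 54%, about 3 SD of non-fluorescent compounds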;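 note: AP2 carries R879A mutation and is captured from E. coli lysate; bead-bound FITC arrestin peptide fluorescence measuring arrestin peptide binding to AP2; 0% = DMSO wells and 100% = excess unlabeled arrestin peptide control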); settings: FITC arrestin peptide, at 10 µM, stronger effect = higher value
# [12] = yeast V-ATPase proton transport modulators, S. cerevisiae, pHLuorin, HTS validation (AID 504600; in the data active = response above about 15%;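 note: plate controls were DMSO for no effect and reference compound for full effect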); settings: S. cerevisiae pHLuorin cytosolic pH, at 10 µM, stronger effect = higher value
# [13] = system: anti-desmoglein-3 scFv antibody binding to human DSG3; assay: inhibitors of anti-DSG3 scFv binding to DSG3, pilot screen, biochemical, validation compound set, bead-based, flow cytometry (AID 588368;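 active = binding below the plate cutoff, the plate median minus 3 SD, with a reading above zero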;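 note: signal is the median channel fluorescence of bead-bound GFP antibody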); settings: Protein G beads, DSG3-Fc, scFv-GFP binding, at 10 µM, stronger effect = lower value
# [14] = system: Botulinum neurotoxin type F light chain protease (Clostridium botulinum); assay: Botulinum neurotoxin type F light chain protease inhibition, multiplex microsphere flow cytometry, validation set (AID 588459); settings: multiplex microsphere protease substrate cleavage assay, at 10 µM, stronger effect = higher value
# [15] = molecular target: Botulinum neurotoxin type A (Clostridium botulinum) (UniProt P0DPI0); assay: BoNT/A light chain protease inhibitors, biochemical, multiplex microsphere flow cytometry, validation set (AID 588460); settings: at 10 µM, stronger effect = higher value
# [16] = molecular target: Lethal factor (Bacillus anthracis) (UniProt P15917); assay: Lethal factor protease inhibitors, Bacillus anthracis, multiplex microsphere cleavage assay, validation set (AID 588461); settings: flow cytometry, at 10 µM, stronger effect = higher value
# [17] = inhibitors of fungal efflux pumps CDR1, CDR2, MDR1, pilot screen, validation compound set, multiplex, phenotypic (AID 588506;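 active = efflux inhibition above 0.42, the validation set average plus 4 SD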;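 note: Nile Red retained in cells so higher fluorescence means more efflux inhibition; 0 = negative control wells and 1 = enniatin B 25 µM full block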); settings: S. cerevisiae pump-expressing triplex, Nile Red efflux flow cytometry; at 10 µM; stronger effect = higher value
# [18] = molecular target: ATP-binding cassette sub-family B member 6 (Homo sapiens) (UniProt Q9NP58); assay: ABCB6 transporter inhibitors, pilot screen, K562-ABCB6 cells, flow cytometry, validation set (AID 588550;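 active = inhibition above the screen-wide mean plus 3 SD, about 51%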;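 note: 0% = DMSO wells and 100% = benzethonium chloride 70 µM positive control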); settings: K562-ABCB6 porphyrin accumulation, 1 h, at 10 µM, stronger effect = higher value
# [19] = promoters of myeloid differentiation in arrested cells, primary screen, cell-based, GFP/MAC1 double positive, flow cytometry, validation set (AID 588685;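 active = differentiation response of at least 50%, scaled between solvent and reference control, from cells with both markers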;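 note: compound exposure lasts four days before antibody staining and flow analysis; 0% = DMSO wells and 100% = 5 µM fulvestrant positive control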); settings: ER-HoxA9 marrow cells, stronger effect = higher value
# Botulinum neurotoxin type A (Clostridium botulinum), sequence (P0DPI0 whole entry, looked up): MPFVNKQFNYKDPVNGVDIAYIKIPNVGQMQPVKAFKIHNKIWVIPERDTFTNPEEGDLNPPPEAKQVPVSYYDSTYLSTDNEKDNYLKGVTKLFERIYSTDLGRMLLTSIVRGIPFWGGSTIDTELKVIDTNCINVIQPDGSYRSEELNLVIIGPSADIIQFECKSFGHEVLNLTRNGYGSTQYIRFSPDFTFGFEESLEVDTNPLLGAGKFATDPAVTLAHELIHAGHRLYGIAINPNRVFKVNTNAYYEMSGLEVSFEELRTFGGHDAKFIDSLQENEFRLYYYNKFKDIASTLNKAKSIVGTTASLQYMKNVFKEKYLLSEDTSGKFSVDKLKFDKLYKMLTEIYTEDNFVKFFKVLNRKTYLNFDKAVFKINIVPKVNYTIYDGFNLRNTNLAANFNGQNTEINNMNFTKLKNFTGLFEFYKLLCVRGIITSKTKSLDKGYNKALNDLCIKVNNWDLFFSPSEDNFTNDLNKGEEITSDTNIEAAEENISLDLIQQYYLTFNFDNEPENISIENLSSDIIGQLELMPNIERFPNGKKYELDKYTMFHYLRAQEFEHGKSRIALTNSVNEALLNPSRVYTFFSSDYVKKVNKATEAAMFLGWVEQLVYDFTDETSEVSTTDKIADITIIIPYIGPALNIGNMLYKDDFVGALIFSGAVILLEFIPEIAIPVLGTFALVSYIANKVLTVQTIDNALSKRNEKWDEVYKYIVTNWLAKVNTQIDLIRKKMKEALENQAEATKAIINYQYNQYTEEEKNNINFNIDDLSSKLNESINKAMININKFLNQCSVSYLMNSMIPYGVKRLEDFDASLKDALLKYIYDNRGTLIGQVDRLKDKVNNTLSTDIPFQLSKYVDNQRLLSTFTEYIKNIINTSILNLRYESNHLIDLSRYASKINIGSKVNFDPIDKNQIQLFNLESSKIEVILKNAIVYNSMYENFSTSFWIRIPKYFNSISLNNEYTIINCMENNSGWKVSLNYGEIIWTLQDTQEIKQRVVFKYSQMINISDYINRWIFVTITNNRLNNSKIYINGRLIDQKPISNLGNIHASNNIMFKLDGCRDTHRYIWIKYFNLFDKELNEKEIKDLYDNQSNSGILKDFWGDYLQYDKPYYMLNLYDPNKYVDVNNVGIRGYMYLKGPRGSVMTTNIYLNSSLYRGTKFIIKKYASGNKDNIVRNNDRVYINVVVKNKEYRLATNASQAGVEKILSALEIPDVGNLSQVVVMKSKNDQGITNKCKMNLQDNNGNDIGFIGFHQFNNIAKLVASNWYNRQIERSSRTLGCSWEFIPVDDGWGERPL
# Integrin beta-1 (Homo sapiens) + Integrin alpha-4 (Homo sapiens), sequence (P05556 whole entry, looked up): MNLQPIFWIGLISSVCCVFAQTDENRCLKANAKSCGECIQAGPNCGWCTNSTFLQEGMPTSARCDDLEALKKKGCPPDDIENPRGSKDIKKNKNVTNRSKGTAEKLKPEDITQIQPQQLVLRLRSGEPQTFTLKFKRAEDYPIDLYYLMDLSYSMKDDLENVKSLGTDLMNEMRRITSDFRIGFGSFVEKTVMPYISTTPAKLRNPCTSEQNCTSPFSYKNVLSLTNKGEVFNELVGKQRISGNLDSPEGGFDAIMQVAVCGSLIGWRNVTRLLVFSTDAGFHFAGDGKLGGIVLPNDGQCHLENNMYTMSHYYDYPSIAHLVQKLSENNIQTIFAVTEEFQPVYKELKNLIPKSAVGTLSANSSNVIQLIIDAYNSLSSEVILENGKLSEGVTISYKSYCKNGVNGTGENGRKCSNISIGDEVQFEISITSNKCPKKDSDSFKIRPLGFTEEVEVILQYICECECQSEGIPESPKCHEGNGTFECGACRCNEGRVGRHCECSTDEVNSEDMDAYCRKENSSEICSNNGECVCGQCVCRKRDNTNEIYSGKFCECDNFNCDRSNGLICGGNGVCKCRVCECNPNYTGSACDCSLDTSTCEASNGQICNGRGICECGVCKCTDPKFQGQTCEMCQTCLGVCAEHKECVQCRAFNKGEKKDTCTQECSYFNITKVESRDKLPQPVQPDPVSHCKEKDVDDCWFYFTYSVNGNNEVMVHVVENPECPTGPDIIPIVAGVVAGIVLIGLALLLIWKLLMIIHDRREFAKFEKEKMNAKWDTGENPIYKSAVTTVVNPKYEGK
# Integrin beta-1 (Homo sapiens) + Integrin alpha-4 (Homo sapiens), sequence (P13612 whole entry, looked up): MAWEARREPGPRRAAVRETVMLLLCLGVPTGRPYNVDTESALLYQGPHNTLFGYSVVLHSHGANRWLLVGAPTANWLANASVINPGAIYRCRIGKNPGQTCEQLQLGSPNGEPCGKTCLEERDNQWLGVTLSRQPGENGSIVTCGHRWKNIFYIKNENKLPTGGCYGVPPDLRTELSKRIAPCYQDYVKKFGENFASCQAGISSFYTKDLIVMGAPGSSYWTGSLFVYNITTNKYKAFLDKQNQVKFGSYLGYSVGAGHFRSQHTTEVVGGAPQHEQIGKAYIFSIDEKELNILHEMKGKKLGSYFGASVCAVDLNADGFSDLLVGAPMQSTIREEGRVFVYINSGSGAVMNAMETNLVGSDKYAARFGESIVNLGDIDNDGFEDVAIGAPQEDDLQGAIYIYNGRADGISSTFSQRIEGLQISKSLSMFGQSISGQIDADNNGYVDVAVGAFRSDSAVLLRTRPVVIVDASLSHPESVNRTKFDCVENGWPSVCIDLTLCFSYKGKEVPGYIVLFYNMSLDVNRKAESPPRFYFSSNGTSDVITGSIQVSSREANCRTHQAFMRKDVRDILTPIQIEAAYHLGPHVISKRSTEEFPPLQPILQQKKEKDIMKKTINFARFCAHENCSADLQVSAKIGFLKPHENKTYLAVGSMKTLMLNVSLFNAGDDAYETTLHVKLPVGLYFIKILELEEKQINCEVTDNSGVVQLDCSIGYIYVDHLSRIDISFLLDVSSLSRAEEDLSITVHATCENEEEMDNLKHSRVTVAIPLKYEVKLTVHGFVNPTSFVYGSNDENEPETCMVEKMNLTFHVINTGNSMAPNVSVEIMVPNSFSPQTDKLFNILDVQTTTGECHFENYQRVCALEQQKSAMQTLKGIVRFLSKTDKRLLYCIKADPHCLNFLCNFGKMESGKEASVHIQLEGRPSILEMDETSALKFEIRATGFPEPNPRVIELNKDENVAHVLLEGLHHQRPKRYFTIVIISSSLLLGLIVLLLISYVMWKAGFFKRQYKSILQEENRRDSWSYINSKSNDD
# Beta-adrenergic receptor kinase 1 (Homo sapiens), sequence (P25098 whole entry, looked up): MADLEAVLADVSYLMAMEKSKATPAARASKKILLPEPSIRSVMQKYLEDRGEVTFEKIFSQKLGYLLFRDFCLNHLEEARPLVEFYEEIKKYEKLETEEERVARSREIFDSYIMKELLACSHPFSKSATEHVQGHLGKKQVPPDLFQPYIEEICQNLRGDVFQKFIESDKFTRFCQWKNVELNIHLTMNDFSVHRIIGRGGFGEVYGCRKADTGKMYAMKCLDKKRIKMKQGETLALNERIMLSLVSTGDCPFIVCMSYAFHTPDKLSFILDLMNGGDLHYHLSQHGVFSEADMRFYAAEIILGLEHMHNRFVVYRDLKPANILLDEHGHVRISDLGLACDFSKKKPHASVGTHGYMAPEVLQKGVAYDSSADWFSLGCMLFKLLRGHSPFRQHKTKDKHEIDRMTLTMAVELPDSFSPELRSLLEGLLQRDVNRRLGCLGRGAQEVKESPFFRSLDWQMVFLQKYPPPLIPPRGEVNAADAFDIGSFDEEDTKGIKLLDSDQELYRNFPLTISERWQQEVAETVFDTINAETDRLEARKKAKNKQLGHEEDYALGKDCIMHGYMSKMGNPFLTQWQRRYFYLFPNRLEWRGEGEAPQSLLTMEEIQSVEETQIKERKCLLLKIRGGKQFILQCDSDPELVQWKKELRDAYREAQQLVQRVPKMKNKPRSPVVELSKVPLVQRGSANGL
# Lethal factor (Bacillus anthracis), sequence (P15917 whole entry, looked up): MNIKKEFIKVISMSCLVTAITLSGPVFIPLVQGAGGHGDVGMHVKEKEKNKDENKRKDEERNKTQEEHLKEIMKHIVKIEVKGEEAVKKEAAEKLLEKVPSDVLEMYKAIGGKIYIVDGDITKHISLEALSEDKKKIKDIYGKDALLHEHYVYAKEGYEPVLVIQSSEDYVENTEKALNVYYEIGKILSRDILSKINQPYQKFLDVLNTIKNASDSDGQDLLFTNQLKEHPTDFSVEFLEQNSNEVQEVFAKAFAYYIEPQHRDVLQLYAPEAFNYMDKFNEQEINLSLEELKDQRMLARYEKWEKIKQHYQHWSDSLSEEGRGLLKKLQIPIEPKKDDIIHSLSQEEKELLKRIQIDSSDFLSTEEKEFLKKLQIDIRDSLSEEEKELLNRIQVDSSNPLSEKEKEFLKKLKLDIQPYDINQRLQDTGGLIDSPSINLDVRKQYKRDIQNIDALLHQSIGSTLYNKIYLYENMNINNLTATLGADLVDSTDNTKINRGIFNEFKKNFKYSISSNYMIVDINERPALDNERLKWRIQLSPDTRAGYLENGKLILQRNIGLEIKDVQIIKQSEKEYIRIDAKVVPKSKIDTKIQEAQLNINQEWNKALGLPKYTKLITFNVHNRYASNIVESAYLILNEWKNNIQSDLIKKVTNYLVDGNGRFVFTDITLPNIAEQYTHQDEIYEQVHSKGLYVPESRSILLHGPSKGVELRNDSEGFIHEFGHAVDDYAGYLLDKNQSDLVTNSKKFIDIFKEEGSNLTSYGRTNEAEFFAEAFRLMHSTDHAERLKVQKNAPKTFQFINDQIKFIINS
# Beta-2 adrenergic receptor (Homo sapiens), sequence (P07550 whole entry, looked up): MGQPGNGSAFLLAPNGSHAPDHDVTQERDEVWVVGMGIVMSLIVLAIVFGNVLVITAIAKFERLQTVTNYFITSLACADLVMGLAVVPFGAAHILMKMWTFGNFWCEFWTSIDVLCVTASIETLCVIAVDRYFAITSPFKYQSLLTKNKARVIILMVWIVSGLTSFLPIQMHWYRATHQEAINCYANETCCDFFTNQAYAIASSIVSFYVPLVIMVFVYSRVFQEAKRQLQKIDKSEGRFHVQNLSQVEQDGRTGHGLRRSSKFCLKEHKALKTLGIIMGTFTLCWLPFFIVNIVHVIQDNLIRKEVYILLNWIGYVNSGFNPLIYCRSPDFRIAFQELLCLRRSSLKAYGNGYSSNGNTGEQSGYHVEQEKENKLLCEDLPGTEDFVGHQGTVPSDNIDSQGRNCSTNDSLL
Structure (SMILES),percent of DMSO control GFP [1],GFP response vs DMSO [2],percent response of DMSO control [3],GFP response vs DMSO [4],"GFP response, % of DMSO [5]",double positive events [6] [%],vesicle binding response [6],inhibition [7],superoxide response (% of plate) [8],aptamer binding inhibition [9],response [10],inhibition [11],response [12],binding (% of control) [13],inhibition [14],inhibition [15],inhibition [16],efflux inhibition (fraction of control) [17],inhibition [18],differentiation response [19]
CN1CCN(C(=O)OC2c3nccnc3C(=O)N2c2ccc(Cl)cn2)CC1 (stereo not given),99.9% (inactive),112% (inactive),92.9% (inactive),117% (inactive),106% (inactive),58.9,6590% (inactive),9.13% (inactive),111% (inactive),2% (inactive),-5.78% (inactive),0.51% (inactive),-1.22% (inactive),100% (inactive),4.3% (inactive),-0.8% (inactive),1.7% (inactive),-0.03 (inactive),5% (inactive),-13.6% (inactive)
CC(=O)c1ccc(-c2ccccc2)cc1,97% (inactive),120% (inactive),110% (inactive),84.7% (inactive),103% (inactive),63.6,339% (inactive),-15.8% (inactive),96.8% (inactive),-3% (inactive),9.21% (inactive),-0.36% (inactive),1% (inactive),108% (inactive),-2.6% (inactive),-1.2% (inactive),-1.9% (inactive),-0.06 (inactive),14% (inactive),4.91% (inactive)
O=C1NCCN2CCCC12 (stereo not given),100% (inactive),99.7% (inactive),102% (inactive),93.7% (inactive),102% (inactive),58.7,108% (inactive),12.3% (inactive),92.8% (inactive),0% (inactive),0.01% (inactive),4.79% (inactive),113% (active),101% (inactive),-0.2% (inactive),-0.6% (inactive),5.9% (inactive),-0.09 (inactive),21% (inactive),-11.9% (inactive)
CN1C[C@H](CNC(=O)OCc2ccccc2)C[C@@H]2c3cccc4c3c(cn4C)C[C@H]21,103% (inactive),101% (inactive),99% (inactive),104% (inactive),108% (inactive),63.3,365% (inactive),-34.3% (inactive),125% (inactive),-1% (inactive),13.7% (inactive),-6.87% (inactive),-0.08% (inactive),110% (inactive),-0.5% (inactive),1.5% (inactive),-7.6% (inactive),0.04 (inactive),-29% (inactive),-6.96% (inactive)
OC(c1ccccc1)(c1ccccc1)C1CCNCC1,99.4% (inactive),110% (inactive),104% (inactive),85.3% (inactive),103% (inactive),73.3,322% (inactive),-5.18% (inactive),94.6% (inactive),12% (inactive),6.3% (inactive),2.73% (inactive),10.3% (inactive),106% (inactive),4.1% (inactive),1.1% (inactive),4.1% (inactive),0.05 (inactive),12% (inactive),2.46% (inactive)
CC(C)CCC1(CN2CCCC2=O)C(=O)NC(=O)NC1=O,95.4% (inactive),105% (inactive),86.3% (inactive),120% (inactive),101% (inactive),58.9,219% (inactive),0.94% (inactive),97.2% (inactive),1% (inactive),5.39% (inactive),-2.03% (inactive),-6.71% (inactive),98.4% (inactive),2.3% (inactive),0.7% (inactive),-0.7% (inactive),0.12 (inactive),5% (inactive),45.6% (inactive)
c1ccc2c(c1)[nH]c1cnccc12,102% (inactive),97.2% (inactive),104% (inactive),88.1% (inactive),95.9% (inactive),62.8,961% (inactive),-18.1% (inactive),99.7% (inactive),0% (inactive),-10.7% (inactive),-7.59% (inactive),-0.12% (inactive),96.1% (inactive),5.3% (inactive),2.5% (inactive),-4.7% (inactive),0.14 (inactive),0% (inactive),2.2% (inactive)
CC[N+]1(C)CCCC(OC(=O)C(O)(c2ccccc2)c2ccccc2)C1 (stereo not given),99% (inactive),102% (inactive),103% (inactive),103% (inactive),119% (inactive),61,160% (inactive),5.69% (inactive),96.5% (inactive),4% (inactive),-15.3% (inactive),-0.87% (inactive),-0.49% (inactive),107% (inactive),0.8% (inactive),-0.6% (inactive),8% (inactive),0.04 (inactive),1% (inactive),-5.97% (inactive)
